Assay outcomes (PubChem)
Compounds with a hit are over-represented: about 4% of the library has one in this group of screens.
TRHR enhancer: qHTS for Small Molecule Agonists and Allosteric Enhancers of Human TRH Receptor: Primary Screen for Enhancers; Thyrotropin-releasing hormone receptor (Homo sapiens), P34981; TRHR cells, fluo-8 calcium fluorescence, EC20 TRH enhancement; enhancement, % at 2 µM; 360,000 tested, 0.66% active; AID 493056, 2011; in the data active = enhancement above about 30%; also: 0% is about no effect
Target sequence (P34981 whole entry, looked up): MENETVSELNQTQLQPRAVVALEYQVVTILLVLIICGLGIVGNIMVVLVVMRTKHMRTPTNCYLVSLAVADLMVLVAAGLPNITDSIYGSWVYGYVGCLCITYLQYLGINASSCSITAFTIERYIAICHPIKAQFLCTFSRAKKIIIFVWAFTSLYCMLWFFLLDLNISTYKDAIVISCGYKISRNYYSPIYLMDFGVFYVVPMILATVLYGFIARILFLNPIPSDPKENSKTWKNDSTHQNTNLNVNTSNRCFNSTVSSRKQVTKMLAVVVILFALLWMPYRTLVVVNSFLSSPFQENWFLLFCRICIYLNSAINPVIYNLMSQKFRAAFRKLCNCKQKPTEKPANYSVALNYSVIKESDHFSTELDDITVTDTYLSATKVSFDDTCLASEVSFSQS
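Enhancer read-out: after compound pinning and an initial kinetic agonist-mode read, an EC20 of TRH (10 nM final) was injected and fluo-8 calcium signal (Ex 480/Em 530) followed at 1 s/cycle for 100 cycles in TRHR-expressing cells.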
D1 agonist: Allosteric Agonists of the Human D1 Dopamine Receptor: qHTS. HEK293 T-REx D1 cells, calcium flux, agonist mode. activation, % at 2 µM. 360,000 tested, 1% active; also: 0% is about no effect
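Tetracycline-induced HEK293 TREx D1 cells, force-coupled to calcium signalling, were dye-loaded with a no-wash calcium kit. Compound was pin-added after a 10 s baseline. Fluorescence was read kinetically at 1 cycle/s for 180 s, with calcium rises flagged as agonism.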
TRHR ag: qHTS for Small Molecule Agonists and Allosteric Enhancers of Human TRH Receptor: Primary Screen for Agonists. TRHR cells, calcium flux fluo-8, FDSS agonist mode. 360,000 tested, 0.18% active. Thyrotropin-releasing hormone receptor (Homo sapiens), P34981. activation, % at 2 µM; also: 0% is about no effect
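TRHR-expressing cells, plated overnight in medium with 10% serum, were loaded with fluo-8 calcium dye at room temperature. After a 10 s baseline, library compound was pin-added and calcium release was recorded kinetically (ex 480/em 530) as agonist response.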
GRP78 ERSR act: qHTS for Inducers of the Endoplasmic Reticulum Stress Response (ERSR) in Human Glioma: qHTS | U87-MG GRP78 promoter luciferase reporter, 16 h | Potency, µM, for inactives: at the top dose activation, hits mostly activators | 420,000 tested, 0.02% active | AID 602332, 2012; active = well fitted activation curve with a large enough effect; also: potency is read from the fitted curve at half-maximal effect; series mostly up to about 76 µM; % of control where 0% means no effect; nearly all actives have a fitted effect of over 35% in size
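ERSR induction read as luciferase luminescence (Bright-Glo, 10 min at room temperature) in stably transfected human U87-MG glioma cells exposed to compounds for 16 h, using GRP78 as sensor.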
D1 antagonist: Antagonist of Human D 1 Dopamine Receptor: qHTS | D(1A) dopamine receptor (Homo sapiens), P21728 | 360,000 tested, 3.2% active | AID 504652, 2011 | HEK293 TREx D1 cells, calcium flux, dopamine EC80; hits give low values | activity change, negative = inhibition, % at 10 µM; in the data active = activity change below about -30%; also: % is scaled to controls: 0 for no effect and ±100 for the full control effect
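HEK293 T-REx cells expressing inducible, force-coupled D1 receptor; no-wash Ca dye, 30–90 min RT. Cmpd → 180 s read at 1 Hz → EC80 DA → 180 s read.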
D1 potentiator: Potentiators of Human D1 Dopamine Receptor: qHTS. 360,000 tested, 0.036% active. AID 504651, 2011. D(1A) dopamine receptor (Homo sapiens), P21728. potentiation, % at 10 µM. HEK293 TREx D1 cells, calcium flux, dopamine EC20 potentiation; in the data active = potentiation above about 30%; also: 0% is about no effect
The depositor's hits bear a star; ! = a repeat was not active. Rule as the data show it, unless noted: active = activation above about 30%; inactive = the rest.

For COc1cc(OC)c(NC(=O)C(NS(=O)(=O)c2cccc3nsnc23)c2ccccc2)cc1Cl (configuration not stated) the results were TRHR enhancer 9, D1 agonist -1, TRHR ag -2, GRP78 ERSR act -2%, D1 antagonist -1 and D1 potentiator 0.
Screening Cc1cc(C)cc(NC(=O)CCN2C(=O)c3ccccc3S2(=O)=O)c1 returned TRHR enhancer -6, D1 agonist 5, TRHR ag -1, GRP78 ERSR act -2%, D1 antagonist 4 and D1 potentiator -4.
`O=C(NCc1ccccn1)NC12CC3CC(CC(C3)C1)C2` gave TRHR enhancer -1, D1 agonist 2, TRHR ag 0, GRP78 ERSR act 1%, D1 antagonist -82* and D1 potentiator -5.
Screening COc1cccc(-c2cn3c(n2)sc2cc(C(=O)NCCCc4ccccc4)ccc23)c1 returned TRHR enhancer -4, D1 agonist 4, TRHR ag 0, GRP78 ERSR act 1%, D1 antagonist -34* and D1 potentiator 3.
`CN(C)c1ccc(C(=O)/C=C/c2ccccc2)cc1` gave TRHR enhancer -4, D1 agonist 2, TRHR ag 0, GRP78 ERSR act -1%, D1 antagonist -6 and D1 potentiator -4.
Screening Cc1csc(NC(=O)CCNS(=O)(=O)c2ccc3c(c2)c(=O)n(C)c(=O)n3C)n1 returned TRHR enhancer 10, D1 agonist -1, TRHR ag 0, GRP78 ERSR act -3%, D1 antagonist 9 and D1 potentiator 4.
CC(C(=O)Nc1cc(Cl)cc(Cl)c1)N1CCCC1 (configuration not stated) was read as TRHR enhancer -3, D1 agonist 33*, TRHR ag 2, GRP78 ERSR act 0%, D1 antagonist -29 and D1 potentiator -13.
COc1ccc(NC(=O)C2CCN(c3cnccn3)CC2)cc1Cl was read as TRHR enhancer -6, D1 agonist 5, TRHR ag 0, GRP78 ERSR act -3%, D1 antagonist -58*! and D1 potentiator -6.
CC1(C(=O)Nc2ccc(Cl)cc2)Cc2c(-c3cccc(C(N)=O)c3)ccnc2O1 (configuration not stated) was read as GRP78 ERSR act -3%.
For Cc1nnsc1C(=O)Nc1ccc(S(=O)(=O)N2CCC(C)CC2)cc1 the results were TRHR enhancer -4, D1 agonist 21, TRHR ag 1, GRP78 ERSR act -4%, D1 antagonist -48* and D1 potentiator -9.
For O=C(NCc1cccs1)C1CC(c2ccc(Cl)cc2)=NO1 (configuration not stated) the results were TRHR enhancer -1, D1 agonist 8, TRHR ag -2, GRP78 ERSR act inconclusive, D1 antagonist -33* and D1 potentiator -6.
COc1ccc(N2CCN(C(=O)CC(C)S(=O)(=O)c3ccc4c(c3)NC(=O)CO4)CC2)cc1 (configuration not stated) was read as TRHR enhancer 1, D1 agonist 5, TRHR ag 1, GRP78 ERSR act -2%, D1 antagonist -32* and D1 potentiator -3.
Screening O=c1oc2c(O)cccc2cc1-c1nc2ccccc2[nH]1 returned TRHR enhancer 48*, D1 agonist 408*, TRHR ag 199*, GRP78 ERSR act -1%, D1 antagonist -5 and D1 potentiator 9.
`CCC(=O)Nc1cccc(NC(=O)c2ccc(C)cc2Cl)c1` gave TRHR enhancer 3, D1 agonist 0, TRHR ag -1, GRP78 ERSR act 1%, D1 antagonist -46* and D1 potentiator -4.
For COc1ccccc1Cn1nnc2c(=O)[nH]c(C3CCN(C(=O)c4ccccc4Cl)CC3)nc21 the results were TRHR enhancer -3, D1 agonist 1, TRHR ag 0, GRP78 ERSR act -2%, D1 antagonist -1 and D1 potentiator -4.
CCOc1ccc(C(=O)c2cn(Cc3ccccc3)c3c(F)cc(F)cc3c2=O)cc1 was read as TRHR enhancer 33*, D1 agonist 6, TRHR ag -1, GRP78 ERSR act -4%, D1 antagonist -28 and D1 potentiator -2.
For Cc1[nH]nc2c1C(c1ccc(-c3ccc(Cl)cc3)o1)C(C#N)=C(N)O2 (configuration not stated) the results were TRHR enhancer 31*, D1 agonist 3, TRHR ag 0, GRP78 ERSR act inconclusive, D1 antagonist -3 and D1 potentiator -4.
Screening Cc1ccccc1N(C(=O)c1csnn1)C(C(=O)NC1CCCCC1)c1ccncc1 (configuration not stated) returned TRHR enhancer 32*, D1 agonist 1, TRHR ag -1, GRP78 ERSR act 0%, D1 antagonist 9 and D1 potentiator -3.
For O=S1(=O)C[C@@H](O)[C@@H](Nc2ccccc2)C1 the results were TRHR enhancer -8, D1 agonist 2, TRHR ag 1, GRP78 ERSR act -3%, D1 antagonist -12 and D1 potentiator -7.
For CCOCc1c(C(=O)NC2=Nc3ccccc3NC(CC)=C2C(=O)OCC)oc2ccccc12 the results were TRHR enhancer -4, D1 agonist 6, TRHR ag 0, GRP78 ERSR act -2%, D1 antagonist 3 and D1 potentiator -4.
`CC(Oc1ccc(-c2nnco2)cc1)C(=O)N1CCOCC1` (configuration not stated) gave TRHR enhancer 3, D1 agonist 1, TRHR ag -1, GRP78 ERSR act 0%, D1 antagonist 10 and D1 potentiator -3.
Screening Brc1ccc(-c2csc(Nc3nc(-c4ccc(Br)cc4)cs3)n2)cc1 returned TRHR enhancer 6, D1 agonist 1, TRHR ag -1, GRP78 ERSR act 10%, D1 antagonist -30* and D1 potentiator -14.
Screening Cc1noc(C)c1C(=O)N1CCC2(CC1)CN(c1cccc(-c3ccccc3)c1)C2 returned GRP78 ERSR act -5%.
CC(C)CCNC(=O)c1ccc2nc[nH]c2c1 was read as TRHR enhancer -4, D1 agonist -2, TRHR ag 0, GRP78 ERSR act 3% and D1 potentiator -1.
